The results in this text go back to PubChem BioAssay (NCATS).

Results filed as inconclusive are left out. Values without a mark were called inactive. Calls follow the shape of the dose curve; as a rule, active = well fitted cell-killing curve with a large enough effect; inconclusive = small, poorly fitted or top-dose-only effect, or effect the other way; inactive = flat fitted curve, though single readings scatter. Where a SMILES comes first, the peptide text is derived from it.
% is scaled to controls: 0 for no effect and ±100 for the full control effect.

This test relates to CAOV3. Kind of test: Primary qHTS to identify gynecologic anti-cancer compounds using libraries of approved drugs and bioactive compounds (AID 1345084). Also: nearly all actives have a fitted effect of over 55% in size. Conditions: Gynecologic cancer cell panel viability, ATPlite luminescence, 48 h; series mostly up to 57.5 µM; activity change, negative = cytotoxicity: at the top concentration. From the text: National Center for Advancing Translational Sciences [NCATS] Assay Overview: Chemotherapeutic drug responses vary from cancer to cancer and from patient to patient. These variations could be caused by a number of factors including patient genomic background, tumor mutations, tumor heterogeneity, and aspects of drug treatment. Chemotherapeutic drug resistance is also a common issue and can lead to ineffective treatment and patient death. Here we have profiled the cell killing effects of thousands of compounds to characterize the responses in three gynecological cancers, identify cancer-selective compounds, and understand the diversity of responses to these compounds from pan-cancer suppressors to single cell line selective compounds. In this assay, we screened a 7,914 compound drug library that included approved drug and bioactive compounds in six ovarian, three cervical, and […] placental cancer cell lines using the ATPlite assay for cell viability. […] The cervical cancer cell lines included HeLa, Ca Ski, and C-33 A. The placental cancer cell lines included JEG-3. HEK 293T cells were used as the control cell line to determine the selectivity index. ATPlite is a luminescence based assay reliant on the conversion of a luciferase substrate to light in the presence of ATP. As a cytotoxic compound will suppress growth and decrease the number of cells, the concentration of ATP will decrease, and less light signal will be detected in the well.
Assay Protocol Summary: 1,000 cells in 4 uL of media were dispensed into white, solid bottom 1536-well plates using a Multidrop Combi (Thermo Scientific). The Assay plates were incubated for 16 hours at 37 C with 5% CO2 in assay plates, followed by the addition of 23 nL of DMSO or drug dissolved in DMSO. Each compound was assayed in five concentrations (0.092, 0.46, 2.3, 11.5, and 57.5 uM), using the automated Wako 1536 Pin Tool workstation and incubated at 37 C with 5% CO2 48 hours. 4 uL of ATPlite, the ATP monitoring reagent, was then added to the each well of the assay plates using the Multidrop Combi reagent dispenser followed by incubation for 15 minutes at room temperature. The resulting luminescence was measured using the ViewLux plate reader.
Consider `CC1OC(OC2C(OC3C(O[C@H]4CC[C@@]5(C)C(CC[C@]6(C)C5C(=O)CC5=C7CC(C)(C)CC(O)[C@]7(C)CC[C@]56C)C4(C)C)OC(C(=O)O)C(O)C3O)OCC(O)C2O)C(O)C(O)C1O` (stereo not given in full), for which the activity change, negative = cytotoxicity was 18.5% [at 11.6 µM]. For the compound `CC[C@H](C)[C@H](NC(=O)[C@H](Cc1ccc(O)cc1)NC(=O)[C@@H](N)C(C)C)C(=O)N[C@@H](Cc1cnc[nH]1)C(=O)N1CCC[C@H]1C(=O)N[C@@H](Cc1ccccc1)C(=O)O`, the activity change, negative = cytotoxicity was 20.7% [at 6.55 µM]. The value for `C=CC(C)(O)C1CC2C3(C)CCCC(C)(C)C3C(O)C(O)C2(C)O1` (stereo not given) was 20.1% [at 38.5 µM]. With `CC/C=C\CC1C(CC(=O)O)CCC1OC1OC(CO)C(O)C(O)C1O` (stereo not given), the “activity change, negative = cytotoxicity” value was 2.06% [at 38.5 µM]. The value for `CC(=O)C1CCC(=O)N1Cc1ccccc1` (stereo not given) was -3.9%; that for `CC(=O)O[C@@H]1C(O)C[C@@]2(C)C(CC[C@@H](C)C23Cc2c(O)cc4c(c2O3)CNC4=O)C1(C)C` (stereo not given in full) was 2.42% [at 25.3 µM]. Under `Cc1cccc(NC(=O)CN2CCC(c3ccccn3)CC2)c1` stands 23.7%.

Take `Cc1ccccc1NC(=O)Nc1ccc(CN2C(=O)N([C@@H](CC(C)C)C(=O)N[C@@H](CC(=O)O)c3ccccc3)C(=O)C2(C)C)cc1`: the “activity change, negative = cytotoxicity” value is 17%. As for `C[C@@H]1O[C@@H](O[C@H]2[C@H](OC(=O)[C@]34CCC(C)(C)C[C@H]3C3=CCC5[C@@]6(C)CC[C@H](O[C@@H]7O[C@H](CO[C@@H]8OC[C@H](O)[C@H](O)[C@H]8O[C@@H]8OC[C@@H](O)[C@H](O)[C@H]8O)[C@@H](O)[C@H](O)[C@H]7O)C(C)(C)C6CC[C@@]5(C)[C@]3(C)C[C@H]4O)O[C@H](CO)[C@@H](O)[C@@H]2O)[C@H](O[C@@H]2O[C@H](CO)[C@@H](O)[C@H](O)[C@H]2O)[C@H](O)[C@H]1O[C@@H]1OC[C@@H](O)[C@H](O[C@@H]2OC[C@@H](O)[C@H](O)[C@H]2O)[C@H]1O` (stereo not given in full), the activity change, negative = cytotoxicity is -0.37% [at 6.55 µM].

As for `O=C(OC[C@H]1O[C@@H](Oc2ccccc2COC(=O)C2(O)C=CCCC2O)[C@H](O)[C@@H](O)[C@@H]1O)c1ccccc1` (stereo not given in full), the “activity change, negative = cytotoxicity” value was 4.24% [at 25.3 µM]. Under `CC(=O)O[C@@H]1C=C2[C@H](CC[C@@]3(C)[C@@]2(O)CC[C@H]2Cc4c([nH]c5ccccc45)[C@@]23C)O[C@@H]1C(C)(C)O` stands 6.4% [at 25.3 µM]. Under `O=C(O[C@@H]1O[C@H](CO)[C@@H](O)[C@H](O)[C@H]1O)c1ccccc1` stands 9.29%; under `O=C1C(Cl)=C(N2CCOCC2)C(=O)N1c1ccc(Cl)c(Cl)c1`, 2.53% [at 25.3 µM]. The value for `CC1(C)Oc2ncnc(N)c2N=C1c1ccc(C2CCC(CC(=O)O)CC2)cc1` (stereo not given) was -1.91%; that for `CC1=CC23[C@H](C=C(C(=O)O)[C@@H]2COC(=O)[C@]3(O)CO)[C@@H]1C` (stereo not given in full) was 1.07%. Consider `Cc1ncc(Cl)cc1NCc1ccc(C(=O)NC(CC2CCCC2)C(=O)NC2CC2)s1` (stereo not given), for which the “activity change, negative = cytotoxicity” value was 14.8%.

As for `CN1CCCC1Cc1c[nH]c2ccc(CCS(=O)(=O)c3ccccc3)cc12` (stereo not given), the “activity change, negative = cytotoxicity” value was -6.86%. Under `CC(=O)O[C@H]1C[C@@]2(C)[C@@H](CC[C@H]3[C@@]4(C)C=CC(=O)[C@@H](C)[C@@H]4[C@H](OC(C)=O)C(=O)[C@@]32C)/C1=C(\CCC=C(C)C)C(=O)O` stands 2.42% [at 25.3 µM]; under `C[C@H]1CC[C@H]2[C@@H](C=C[C@@](C)(O)[C@]2(C)C(=O)CCO)C1`, 8.05%; under `CC(=O)NC1C(OC2CCC3(C)C(CCC4(C)C3CC=C3C5CC(C)(C)CCC5(C(=O)O)C(O)CC34C)C2(C)C)OC(CO)C(O)C1O` (stereo not given), -20.2% [at 25.3 µM]. `CC[C@@H](Nc1c(Nc2cccc(C(=O)N(C)C)c2O)c(=O)c1=O)c1ccc(C)o1`: the “activity change, negative = cytotoxicity” value was 10.7%. Under `COc1ccc2c(c1)N1C(=O)C[C@@]34C=CC[N@+]5([O-])CC[C@H]2[C@H](CC3)[C@@]145` stands -1.93% [at 38.5 µM]; under `CC/C=C/C=C/C1(C)OC(CC(CO)OC)=CC1=O` (stereo not given), 17.2%. With `COC(=O)C(CC1(OC(=O)C(C)C)c2ccccc2N2C(=O)C(C)(C)N(O)C21)n1cnc2ccccc2c1=O` (stereo not given), the “activity change, negative = cytotoxicity” value is -2.73% [at 25.3 µM]. Under `COc1cnc(-c2ccc(Cn3c(CC(C)(C)C(=O)O)c(SC(C)(C)C)c4cc(OC[C@@H]5Cc6ccccc6N5C(C)=O)ccc43)cc2)nc1` stands -4.16% [at 38.5 µM]. Regarding `CC(=O)OC1C(C)C2C(OC3OC(CO)C(O)C(O)C3O)OC=C(C(=O)O)C2C1OC(=O)c1ccccc1` (stereo not given), the “activity change, negative = cytotoxicity” value is 4.77% [at 25.3 µM]. Under `O=C(OC[C@H]1O[C@H](O[C@]2(CO)O[C@H](CO)[C@@H](O)[C@@H]2O)[C@H](O)[C@@H](O)[C@@H]1O)c1ccc(O)cc1` stands 25.9% [at 25.3 µM]; under `NC[C@@H]1O[C@@H](O[C@@H]2[C@@H](O[C@@H]3O[C@H](CO)[C@@H](O)[C@H]3O)[C@H](O)[C@@H](N)C[C@H]2N)[C@@H](N)[C@H](O)[C@H]1O`, 0.692% [at 11.6 µM]. Turning to `CC1(C)CC[C@]2(C(=O)O)CC[C@]3(C)C(=CCC4[C@@]5(C)C[C@@H](O)[C@H](O)[C@@](C)(CO)C5[C@H](O)C[C@]43C)[C@@H]2C1` (stereo not given in full), the “activity change, negative = cytotoxicity” value was -11.5% [at 25.3 µM]. The value for `CC1(C)CC[C@]2(C(=O)O[C@@H]3O[C@H](CO)[C@@H](O)[C@H](O)[C@H]3O)CC[C@]3(C)C(=CCC4[C@@]5(C)CC[C@H](O[C@H]6O[C@H](CO)[C@@H](O)[C@H](O[C@@H]7O[C@H](CO)[C@@H](O)[C@H](O)[C@H]7O)[C@H]6O)C(C)(C)C5CC[C@]43C)[C@@H]2C1` (stereo not given in full) was 1.94% [at 11.6 µM].

Turning to `COC(=O)c1ccc(OC)cc1O[C@@H]1O[C@H](CO[C@@H]2OC[C@@H](O)[C@H](O)[C@H]2O)[C@@H](O)[C@H](O)[C@H]1O`, the “activity change, negative = cytotoxicity” value is 18.1% [at 25.3 µM]. Under `CC1(C)C=Cc2c(ccc3c2N=C2C(C)(C)[C@@H]4C[C@]56CCCN5C(=O)[C@@]4(C[C@]23O)NC6=O)O1` stands 11.8% [at 25.3 µM]; under `O=C(C[C@@H]1C(C(=O)O)=CO[C@@H](O[C@@H]2O[C@H](CO)[C@@H](O)[C@H](O)[C@H]2O)/C1=C\CO)OCCc1ccc(O)c(O)c1`, -4.85% [at 25.3 µM]. As to `C=C1C2CCC3CC2(CC(O)C2(O)C1CC(OC1OC(CO)C(O)C(O)C1O)C2(C)C)CC3(C)O` (stereo not given), the “activity change, negative = cytotoxicity” value was -0.418% [at 25.3 µM]. Under `COc1c(O[C@@H]2O[C@H](CO)[C@@H](O)[C@H](O)[C@H]2O)c(CCC(=O)O)cc2ccoc12` stands 2.43% [at 38.5 µM]; under `C=C(C)[C@@H]1CC[C@]2(C(=O)O)CC[C@]3(C)[C@H](CCC4[C@@]5(C)CCC(=O)C(C)(C)C5C(O)C[C@]43C)C12` (stereo not given in full), -1.85% [at 25.3 µM]. On to `O=C(O)C(Cc1ccccc1)NC(=O)C1CCCN1` (stereo not drawn) (H-Pro-Phe-OH; configuration not given here), for which the “activity change, negative = cytotoxicity” value is -9.48%. Under `CC(C)=CCC/C(C)=C/CO[C@@H]1O[C@H](CO[C@@H]2OC[C@](O)(CO)[C@H]2O)[C@@H](O)[C@H](O)[C@H]1O` stands 22.3% [at 25.3 µM].

With `COc1ccc(/C=C/C(=O)O[C@@H]2[C@@H](O)[C@@H](O)[C@H](O[C@H]3[C@@H]4C=CO[C@@H](O[C@@H]5O[C@H](CO)[C@@H](O)[C@H](O)[C@H]5O)[C@@H]4[C@@]4(CO)O[C@@H]34)O[C@H]2C)cc1`, the “activity change, negative = cytotoxicity” value was -0.695% [at 25.3 µM]. Under `C=C(C)C1Cc2c(ccc3c2OCC(c2ccc(O)cc2O)C3)O1` (stereo not given) stands 7.16% [at 38.5 µM].
